# From ChEMBL document CHEMBL4513216, “Probing the Open Global Health Chemical Diversity Library for Multistage-Active Starting Points for Next-Generation Antimalarials” (ACS Infect Dis, 2020)
# The campaign covered roughly 69,000 compounds. About 8,600 (12%) showed an effect of 50% or more. Many of the other results were omitted from the sample, so strong results are more common in it than they were.
# System: Plasmodium berghei
# Test: Screen against P. berghei liver stage (PbLuc), transformed with Luciferase, at 10uM
# Type: functional, HepG2
# Conditions: tested at 10 uM
row,Structure (SMILES),INHIBITION [%]
1,Cc1ccccc1N1CCN(C(=O)c2cscn2)C(C)C1 (stereo not given),10.3
2,COC1CCN(CCNc2ncc(Br)cc2C)CC1,41.5
3,Cc1nc(CN2CCC3(CCCN(Cc4ccoc4)C3)C2=O)cs1 (stereo not given),-5.31
4,CC1CCCN(Cc2ccc(OCc3nccn3C)cc2)C1 (stereo not given),33.3
5,CC(Nc1ncnc2c1CCNC2)c1ccc(C(C)(C)C)cc1 (stereo not given),65
6,NC(=O)C(CNC(=O)Cc1ccc(F)cc1)Cc1ccc(F)cc1 (stereo not given),29.2
7,COc1ccccc1C1(CNc2nnc(C)c(C)c2C#N)CCOCC1,-10.2
8,c1cncc(COCc2cncc3c2CCN(Cc2ccoc2)C3)c1,54.8
9,CCOC(=O)N1CCN(C(=O)c2sc(-c3ccncc3)nc2C)CC1,24
10,O=C(NCc1ccncc1)C1CN(c2nc3ccccc3s2)CCN1 (stereo not given),30.4
11,CC(C)c1nc2n(n1)CC(NCc1nc(C3CC3)no1)CC2 (stereo not given),16.8
12,O=C(CC1CN(Cc2ccccc2)CCO1)NCCN1CCOCC1 (stereo not given),56.5
13,COc1ccc(N2CCC(N(C)C(=O)C(C)SC)CC2)cc1 (stereo not given),60.4
14,CCOc1cccc(CNc2cnn(CC(C)C)c2CC)c1,39.5
15,N#Cc1ccccc1N1CC2(CCCCN2CC2CC2)CC1=O (stereo not given),15.3
16,COc1ccccc1CN1CCCC2(Cc3ccccc3CNC2=O)C1 (stereo not given),11
17,Cc1ccc(-c2n[nH]cc2CNCC2CCN(CC(F)(F)F)C2)o1 (stereo not given),27.5
18,N#Cc1nccnc1N1CCC(COCc2ccccc2)C1 (stereo not given),20.8
19,Cn1nnc2cc(C(=O)NS(=O)(=O)c3ccc(F)cc3)ccc21,17.1
20,CCc1nnc2n1CC(CNCc1nnc(C(C)(C)C)o1)CC2 (stereo not given),14.9
21,COC(=O)CC(C)(C)CC(=O)N1CCC(C(F)(F)F)CC1,24.6
22,CN(Cc1ncc(C(C)(C)C)o1)CC1CCCN1c1cccnn1 (stereo not given),86.6
23,Cc1cccc(-c2ccc(C(=O)N3CCN(C4CC4)CC3)c(=O)[nH]2)c1,21.8
24,COc1ccc(C(=O)CCC(=O)NCc2c(C)noc2C)cc1F,64.1
25,CC(C)NC(=O)CNC(C)c1c(F)cccc1Cl (stereo not given),31.2

row,Structure (SMILES),INHIBITION [%]
1,O=C(NCc1ccc(-n2cncn2)nc1)c1cc(Cl)ccn1,45
2,CCc1cccc(N2CCC(NC(=O)C3CCCO3)CC2)c1 (stereo not given),48.2
3,O=C(CCN1CCCC1c1cccc(F)c1)N1CCc2sccc2C1 (stereo not given),9.54
4,CCC[C@@H]1CN(Cc2ccccc2-c2ccco2)C[C@H]1NC(C)=O,-20
5,COCC(=O)NCc1cc(=O)n2c(n1)CN(Cc1ccsc1)CCC2,41.5
6,CCC[C@H]1CN(S(=O)(=O)c2ccc(CC)s2)C[C@@H]1N,52.2
7,CC(C)NC(=O)N1CCC2(CCC(=O)N2CCN2CCCC2)CC1,5.04
8,COc1cc(N2CC[C@@H]3O[C@H](C(=O)N(C)C)C[C@@H]32)ncn1,-20.1
9,CCc1ccc(C2NCCc3cc4c(cc32)OCCO4)cc1 (stereo not given),51.5
10,CC(C)c1nnc2n1CCN(C(=O)CN(C)Cc1ccccc1)C2,12.7
11,CCN(CC)C(=O)C1CCC(=O)N(CCc2cccc(F)c2)C1 (stereo not given),12.3
12,Cn1nc(C(=O)N2CCOCC2)cc1C(=O)Nc1c(Cl)cccc1Cl,51.6
13,O=C(CCNS(=O)(=O)c1ccccc1)N1CCOC(c2ccccc2)C1 (stereo not given),-74.1
14,Cc1cc(C(=O)N2CCC3(C2)CN(c2ccsc2)C(=O)CN3C)[nH]n1 (stereo not given),46.2
15,CCN1CCC(c2nc3ccc(NC(C)C)cn3n2)CC1,26.4
16,c1ccc2oc(CCCN3CCCC3c3noc(C4CC4)n3)nc2c1 (stereo not given),9.54
17,CCCC(=O)NCc1cccc(C(=O)OC)c1,51.4
18,CC(C)c1n[nH]c(C2CN(C(=O)c3csnn3)CCO2)n1 (stereo not given),52.7
19,Cc1ccccc1N1CCCN(C(=O)CCCS(N)(=O)=O)CC1,21.6
20,CC1CN(C)CCN1C(=O)c1cnn(-c2ccc(Cl)cc2)c1 (stereo not given),66.1
21,Cc1nsc2ncc(C(=O)N3CCCC3c3cnn(C)c3)cc12 (stereo not given),19.2
22,Cc1ccccc1OCC(=O)N1CCCC(CNS(C)(=O)=O)C1 (stereo not given),-3.8
23,Cc1cnccc1CN(C)C(=O)c1ccc(Cn2cnnn2)cc1,54.9
24,CN(c1ccc(CNC(=O)c2c[nH]c(=O)c(Cl)c2)cc1)C1CCCCC1,77.6
25,Cn1c(CN2CCN(c3cccnc3)CC2)cc2ccccc21,27.4

row,Structure (SMILES),INHIBITION [%]
1,CC(C)=CCN1C[C@@H]2CC[C@H]1CN(C(=O)c1ccc3nc[nH]c3c1)C2,10.3
2,CN1CCC(Cc2cccc(-c3cc(F)ccc3C(=O)O)n2)CC1,23.4
3,CCS(=O)(=O)N1CCc2nc(N3CCOCC3)nc(N(C)C)c2CC1,55.6
4,c1cncc(Cc2nnc3n2CCN(CC2CCCNC2)CC3)c1 (stereo not given),16.3
5,Cc1ccc2c(c1)CN(CC(=O)NCCc1ccc(F)cc1)CC(C)O2 (stereo not given),-46.4
6,CC(C)c1ccc(C(CN)N2CCc3sccc3C2)cc1 (stereo not given),82.2
7,COC(=O)[C@H]1C[C@@H](O)CCN1S(=O)(=O)c1cc(Cl)ccc1OC,-16.9
8,CCCn1cc(-c2cc(-c3ccoc3)c(C#N)c(N)n2)c(C)n1,-24
9,CC(C)c1cc(C(=O)N2CC[C@@H](c3ccc4c(c3)OCO4)[C@H](O)C2)[nH]n1,15.6
10,COc1cccc(Cn2c(C3CCNCC3)cc3cccnc32)c1,10.82
11,CN(CC1CCN(CCO)CC1)CC(O)c1ccc(F)cc1F (stereo not given),59.1
12,O=C(CC1Cn2ncnc2NC1=O)Nc1ccc(F)c(F)c1 (stereo not given),26.7
13,CC(C(=O)Nc1ccc(C#N)cc1)N1CCc2ccccc21 (stereo not given),-45.2
14,COc1cccc(C(C(=O)O)N2CCSCC2)c1F (stereo not given),17
15,COc1ccccc1OC1CN(C(=O)c2ccc(C(C)=O)s2)C1,7.3
16,CCOc1cc(CNCc2nc(C)cc(=O)[nH]2)c(Cl)cc1OC(C)C,39.6
17,COc1ccc(C(=O)NS(=O)(=O)c2cncc(Br)c2)c(OC)c1,29.4
18,CC(=O)c1ccc(C(=O)N2C[C@H]3CC[C@@H](C2)N(CC2CCC2)C3)s1,-92.2
19,CC(=O)N1CCc2nc(N(C)C)nc(NCCc3ccccc3)c2CC1,79.7
20,CC(SCC(=O)N(C)CC(=O)NC1CC1)c1ccc(F)c(F)c1 (stereo not given),-18.9
21,CN(Cc1noc(C2CC2)n1)C1CCN(CCc2cccs2)C1 (stereo not given),43.2
22,CN(C)CCN1CCOCC2(CCCN(C(=O)c3ccccn3)C2)C1 (stereo not given),54.7
23,CC(C)NC(=O)CN(C)C(=O)c1csc(Cc2ccccc2F)n1,23.1
24,NS(=O)(=O)CCNC(=O)c1ccc(-c2ccc(F)cc2)cc1F,-33.2
25,O=C1NC2(CCc3ccccc31)CCN(C(=O)c1cccnc1)C2 (stereo not given),12.085

row,Structure (SMILES),INHIBITION [%]
1,CNC(=O)[C@H]1C[C@@H]2CN(S(=O)(=O)Cc3ccccc3)C[C@@H]2N1C,-15.7
2,CC(C)CN1CC2(CCN(C(=O)c3nc4ncccn4n3)CC2)CC1=O,56
3,OC1CCN(c2cnnc3ccccc23)CC1,40.2
4,c1ncc(-c2ccc(C3CNCCO3)nc2)cn1 (stereo not given),24.8
5,CNC(=O)[C@@]12CCCN(c3ncccn3)[C@@H]1CN(C)C2,-17.4
6,COCCN1CCC(CNC(=O)C2(c3cc(C)cc(C)c3)CC2)CC1,26.5
7,CCc1ccc(C(=O)N2CCCCC2CNS(C)(=O)=O)o1 (stereo not given),-23.5
8,COc1ccc(Cn2nnnc2SCC2CCCN(C)C2)cc1 (stereo not given),40.5
9,Cc1cc(C(=O)N2CCC3(CC2)C(=O)N(C)CCN3CC2CC2)c(C)o1,4.98
10,CN(Cc1cncnc1)Cc1cn2c(n1)CN(C1CCOC1)CC2 (stereo not given),1.28
11,Cc1ccc(CN2CC(C(=O)N3CCCC3)C3(CCOCC3)C2)s1 (stereo not given),-11.1
12,CN1C(=O)CN(C(=O)c2ccc(=O)n(C)c2)c2ccccc21,60.5
13,COc1ccc(OC)c(CN2CCc3nc4ccsc4c(=O)n3CC2)c1,14.7
14,COc1cccc(CN2CCc3nc4ccsc4c(=O)n3CC2)c1,54.4
15,CC(=O)N1CCC(c2cc(C(F)(F)F)n3ccnc3n2)CC1,-22.6
16,CN(C)C(=O)NCc1cc2n(n1)CCN(CC1[C@H]3CNC[C@@H]13)C2 (stereo not given in full),43.5
17,CN(C)C(=O)[C@H]1C[C@H]2[C@H](CCN2Cc2ccc3c(c2)OCO3)O1,18.5
18,CC(C)CN(C(=O)Nc1cccc(C(=O)N(C)C)c1)C1CC1,38.5
19,Cc1cnn(CC2CCCCN2C(=O)c2n[nH]c3ccccc23)c1 (stereo not given),-43.5
20,O=C(CCN1C(=O)CC2(CCCC2)C1=O)NCCc1nccs1,20
21,Cc1nn2c(-c3snnc3C)nnc2s1,61.8
22,CC(C)N1CCN(c2ccc3ccc(C(=O)NC4CCCC4)cn23)CC1,-7.28
23,CN(C)C[C@@H]1CN(C2CCN(c3ccccc3Cl)CC2)C[C@@H]1CO,22.3
24,Cc1c(CNC(=O)NCc2cccc(-n3cncn3)c2)cnn1C,-40.4
25,Cc1ccc(CN2CCC3(CC2)CCN(C(=O)c2cccn2C)C3)cc1,6.27
